Results as given in PubChem BioAssay (EPA / NIEHS).
Inconclusive results are not listed. The source made the active and inactive calls. How the source made its calls, unless noted: active means hit-call score of the fitted dose curve at least 0.9, where 1 is the maximum; inactive means score below 0.9.

Legend:
[1] = CCTE_Shafer_MEA_dev_LDH: CCTE's Lactate Dehydrogenase Assay for Cytotoxicity in the Neural Network Formation Assay, Shafer Lab (AID 2284068; active means hit-call score of the fitted dose curve at least 0.9, where 1 is the maximum;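 further: exposure for twelve days from plating with re-dosing on DIV 5 and 9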)
Outline: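 Rat cortical primary neurons, MEA culture; dosing day 0–12, full medium plus compound exchange DIV 5, 9. Read-out: LDH enzyme activity, spectrophotometric. DMSO = negative control/baseline; signal loss → cytotoxicity.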

[2] = CCTE_Shafer_MEA_dev_AB: CCTE's Alamar Blue Assay for Cytotoxicity in the Neural Network Formation Assay, Shafer Lab (AID 2284083; active means hit-call score of the fitted dose curve at least 0.9, where 1 is the maximum;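 further: resazurin reduction fluorescence as viability of cultured neurons; twelve days of exposure from plating with re-dosing on DIV 5 and 9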)
Outline: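 Rat cortical primary cultures, 1.5 x 10^5 cells/well on MEA; continuous compound exposure over 12 days of network development, re-dosed with full medium change DIV 5 and 9. Alamar Blue fluorescence; loss of signal = cytotoxicity vs DMSO baseline.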

[3] = CCTE_Shafer_MEA_acute_LDH: CCTE's Lactate Dehydrogenase Assay for Cytotoxicity in the Neural Acute Assay, Shafer Lab (AID 2284086; active means hit-call score of the fitted dose curve at least 0.9, where 1 is the maximum;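 further: active means LDH release rises above DMSO vehicle level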)
Outline: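 Medium collected from MEA wells of primary rat cortical cultures (DIV 13 or 15) immediately after 40 min chemical exposure is assayed spectrophotometrically for lactate dehydrogenase activity. Endpoint fitted in positive direction versus DMSO.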

[4] = UKN4_HCS_LUHMES_neurite_outgrowth: University of Konstanz (UKN) Leist Lab Neurite Outgrowth Assay in human LUHMES cells (UKN4) (AID 2284206); settings: actives raise or lower the signal
Outline: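 Human LUHMES cells were differentiated for two days, replated and treated with chemicals for 24 h. Neurite outgrowth was quantified as calcein-stained neurite area by HCS imaging, fitted bidirectionally relative to DMSO.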

[5] = IUF_NPC1b_proliferation_BrdU_72hr: Leibniz Research Institute for Environmental Medicine (IUF) 72-hour Neural Progenitor Cell Bromodeoxyuridine (BrdU) Proliferation Assay (NPC1b) (AID 2284207)
Outline: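 Neural progenitor spheres of human fetal origin are treated for three days; BrdU added for the last 16 h is quantified by luminescence ELISA, with DMSO as baseline and EGF/FGF omission as positive control.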

[6] = IUF_NPC1a_proliferation_area_72hr: Leibniz Research Institute for Environmental Medicine (IUF) 72-hour Neural Progenitor Cell Proliferation Area Assay (NPC1a) (AID 2284208)
Outline: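 Single 0.25–0.35 mm human fetal neural progenitor spheres in proliferation medium with EGF and FGF, exposed 72 h from plating without renewal at 37C, pH 7.2-7.6. Sphere area growth measured by automated phase-contrast imaging, relative to DMSO.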

[7] = IUF_NPC1_viability_72hr: Viability Assessment at 72 hours in the Leibniz Research Institute for Environmental Medicine (IUF) Neural Progenitor Cell Proliferation Assay (NPC1) (AID 2284209)
Outline: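 Spheres of primary human neural progenitors were plated singly in proliferation medium and treated for 72 h. Mitochondrial reduction of resazurin was then measured by fluorescence and analysed against DMSO controls.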

[8] = CCTE_Mundy_HCI_Cortical_Synap_Neur_Matur_NeuriteSpotCountPerNeuriteLength: CCTE's Synaptogenesis and Neurite Maturation Assay in rat cortical cells for Neurite Spot Count per Neurite Length, Mundy Lab (AID 2284210)
Outline: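 Neurite-associated synapse density (synaptophysin puncta per unit neurite length) is measured by fluorescence high-content imaging in rat cortical cultures treated from DIV 7 and fixed at DIV 12, with DMSO as negative control.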

[9] = CCTE_Mundy_HCI_Cortical_Synap_Neur_Matur_BPCount: CCTE's Synaptogenesis and Neurite Maturation Assay in rat cortical cells for Branch Point Count, Mundy Lab (AID 2284211)
Outline: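 HCI read-out of branch points from MAP2/synaptophysin/Hoechst immunofluorescence; rat cortical cultures, AraC DIV 5, dosing DIV 7, fixed DIV 12; fit in positive direction vs DMSO baseline.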

[10] = CCTE_Mundy_HCI_Cortical_NOG_NeuriteCount: CCTE's Neurite Outgrowth Assay in rat cortical cells for Neurite Count, Mundy Lab (AID 2284212);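 further: cells fixed about two days after chemical exposure began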
Outline: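 Rat cortical primary cells; compound added 2 h post-plating, 1/10 dilution of working solution. Anti-betaIII-tubulin/AF488 ICC; ArrayScan neurite count vs DMSO.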

[11] = CCTE_Mundy_HCI_Cortical_Synap_Neur_Matur_NeuriteSpotCountPerNeuron: CCTE's Synaptogenesis and Neurite Maturation Assay in rat cortical cells for Neurite Spot Count per Neuron Count, Mundy Lab (AID 2284215)
Outline: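 Rat primary cortical cultures given AraC at DIV 5, dosed from DIV 7 to DIV 12 with media change. Fixed, stained for MAP2, synaptophysin and Hoechst; neurite-associated synaptophysin puncta per neuron quantified by high-content imaging versus DMSO.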

[12] = CCTE_Mundy_HCI_Cortical_Synap_Neur_Matur_NeuriteCount: CCTE's Synaptogenesis and Neurite Maturation Assay in rat cortical cells for Neurite Count, Mundy Lab (AID 2284222);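 further: exposure from day 7 to day 12 in vitro with readout at day 12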
Outline: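 Primary rat cortical cells were plated, treated with AraC at DIV 5, then exposed to chemicals from DIV 7 through DIV 12. After fixation and immunostaining for MAP2 and synaptophysin, imaging quantified neurites, with DMSO as the negative control.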

[13] = CCTE_Mundy_HCI_Cortical_Synap_Neur_Matur_CellBodySpotCount: CCTE's Synaptogenesis and Neurite Maturation Assay in rat cortical cells for Cell Body Spot Count, Mundy Lab (AID 2284223)
Outline: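 Primary rat cortical cultures, AraC added at DIV 5; dosed DIV 7 through DIV 12 […]. Fixed, stained for MAP2 and synaptophysin with Hoechst; cell body-associated synaptophysin puncta per neuron counted by high-content imaging, loss vs DMSO.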

[14] = CCTE_Mundy_HCI_hNP1_Pro_ResponderAvgInten: CCTE's Proliferation Assay in human neuroprogenitor cells, Mundy Lab (AID 2284224; active means hit-call score of the fitted dose curve at least 0.9, where 1 is the maximum;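 further: human neural progenitor cells hNP1 derived from WA09 embryonic stem cells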)
Outline: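 Human neuroprogenitors (hNP1, WA09 lineage) receive test chemical after 40 to 44 hours of attachment. A four-hour BrdU pulse begins twenty hours later, followed by fixation and high content imaging; signal is referenced to DMSO controls.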

[15] = UKN4_HCS_LUHMES_cell_viability: Viability Assessment in the University of Konstanz (UKN) Leist Lab Neurite Outgrowth Assay in human LUHMES cells (UKN4) (AID 2284232)
Outline: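 Cells switched to differentiation medium at day 0, replated on day 2 in medium lacking cAMP and GDNF, and compound-treated once attached. Live staining began 23.5 h later, imaging followed at 24 h.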

[16] = CCTE_Mundy_HCI_Cortical_NOG_NeuronCount: CCTE's Neurite Outgrowth Assay in rat cortical cells for Neuron Count, Mundy Lab (AID 2284236; active means hit-call score of the fitted dose curve at least 0.9, where 1 is the maximum;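 further: neurons counted by imaging betaIII-tubulin and Hoechst stained cortical cells; cells exposed to compound for about 48 hours before fixation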)
Outline: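 Read-out: neuron number by high-content imaging of betaIII-tubulin (Alexa Fluor-488) and Hoechst-labelled rat primary cortical cells.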

[17] = CCTE_Mundy_HCI_Cortical_NOG_BPCount: CCTE's Neurite Outgrowth Assay in rat cortical cells for Branch Point Count, Mundy Lab (AID 2284237);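 further: branch points counted about two days after chemical exposure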
Outline: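 Measured 50.33 h after dosing, this morphology endpoint uses rat primary cortical cultures labelled for betaIII-tubulin. Branch points are quantified by high-content imaging, with DMSO as negative control and baseline.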

[18] = CCTE_Mundy_HCI_hNP1_Casp3_7: CCTE's Caspase-Glo 3/7 Assay in human neuroprogenitor cells for Apoptosis, Mundy Lab (AID 2284240)
Outline: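 Neuroepithelial-lineage stem cells from WA09 embryonic cells were treated with chemicals after 40–44 h of culture. Twenty-four hours later, caspase-3/7 activation was detected luminescently after a 30 min room-temperature reagent step, with DMSO as baseline.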

[19] = CCTE_Mundy_HCI_hNP1_CellTiter: CCTE's Cell Titer-Glo 2 Assay in human neuroprogenitor cells for Viability, Mundy Lab (AID 2284241; active means hit-call score of the fitted dose curve at least 0.9, where 1 is the maximum)
Outline: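 Measures ATP content in human neural progenitors derived from WA09 embryonic cells. Read-out at 26.5 hours after dosing, with DMSO serving as the negative control and baseline.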

[20] = IUF_NPC2c_oligodendrocyte_migration_120hr: Leibniz Research Institute for Environmental Medicine (IUF) 120-hour Neural Progenitor Cell Migration Assay for Oligodendrocyte Migration (NPC2c) (AID 2284297);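 further: O4-positive oligodendrocyte migration distance divided by radial glia migration distance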
Outline: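 Human fetal neural progenitor spheres (0.3 mm) are plated on poly-D-lysine/laminin in N2 differentiation medium and exposed for 120 h, with half-medium renewal at day 3. Oligodendrocyte (O4+) migration distance comes from ICC imaging, normalised to radial glia migration.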

[21] = IUF_NPC2a_radial_glia_migration_72hr: Leibniz Research Institute for Environmental Medicine (IUF) 72-hour Neural Progenitor Cell Migration Assay for Radial Glia Migration (NPC2a) (AID 2284299)
Outline: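 Single 0.3 mm neurospheres were plated per well in N2 differentiation medium and exposed from the start of differentiation. After 72 hours, brightfield images were taken and radial glia migration from the sphere core edge was measured manually in four directions, averaged per well.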

[22] = IUF_NPC2b_neuronal_migration_120hr: Leibniz Research Institute for Environmental Medicine (IUF) 120-hour Neural Progenitor Cell Migration Assay for Neuron Migration (NPC2b) (AID 2284300)
Outline: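 0.3 mm hNPC spheres on poly-D-lysine/laminin in N2 differentiation medium exposed 120 h, half-medium refresh day 3; 7 concentrations, DMSO max 0.1%. Neuron (TUBB3) distance from sphere core by ICC imaging, normalised to radial glia migration.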

[23] = IUF_NPC3_neuronal_differentiation_120hr: Leibniz Research Institute for Environmental Medicine (IUF) 120-hour Neuronal Differentiation Assay (NPC3) (AID 2284301)
Outline: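 Neuronal differentiation of primary human neural progenitors measured by high-content imaging: percent TUBB3+ of Hoechst+ nuclei within migrated area at 120 h, seven-point serial dilution plus solvent control, gain or loss relative to DMSO.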

[24] = IUF_NPC5_oligodendrocyte_differentiation_120hr: Leibniz Research Institute for Environmental Medicine (IUF) 120-hour Oligodendrocyte Differentiation Assay (NPC5) (AID 2284304; active means hit-call score of the fitted dose curve at least 0.9, where 1 is the maximum;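 further: primary human fetal neural progenitor spheres plated to migrate and differentiate; share of O4-positive cells among Hoechst nuclei found by CNN image analysis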)
Outline: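 Human fetal neural progenitor spheres (0.3 mm) plated on poly-D-lysine/laminin in N2 differentiation medium and exposed for 120 h at 7 concentrations, with half-medium renewal at day 3. O4-positive cells identified by CNN, expressed as percent of Hoechst nuclei.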

[25] = IUF_NPC4_neurite_area_120hr: Leibniz Research Institute for Environmental Medicine (IUF) 120-hour Neuronal Morphology Assay for Neurite Area (NPC4) (AID 2284305; active means hit-call score of the fitted dose curve at least 0.9, where 1 is the maximum)
Outline: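 Endpoint at 120 h: automated imaging of TUBB3/Hoechst-stained differentiating human neural progenitor spheres, neurite area per neuron from skeletonization. DMSO solvent control, not above 0.1%, set the baseline; medium was half-replaced on day 3.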

[26] = IUF_NPC2-5_cytotoxicity_72hr: Cytotoxicity Assessment at 72 hours in the Leibniz Research Institute for Environmental Medicine (IUF) Neural Progenitor Cell Migration and Differentiation Assay for Cytotoxicity (NPC2-5) (AID 2284306; active means hit-call score of the fitted dose curve at least 0.9, where 1 is the maximum;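 further: LDH release into supernatant measured by resorufin fluorescence marking membrane damage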)
Outline: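 Primary human neural progenitor spheres migrate and differentiate on laminin. Compound is present from the start of differentiation, with DMSO kept at or below 0.1%. At 72 h, supernatant LDH is quantified fluorometrically, with values fitted in the positive direction.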

[27] = IUF_NPC2-5_cytotoxicity_120hr: Cytotoxicity Assessment at 120 hours in the Leibniz Research Institute for Environmental Medicine (IUF) Neural Progenitor Cell Migration and Differentiation Assay (NPC2-5) (AID 2284307; active means hit-call score of the fitted dose curve at least 0.9, where 1 is the maximum)
Outline: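 Human fetal (GW 16-19) neural progenitor spheres (0.3 mm) plated on poly-D-lysine/laminin in N2 differentiation medium, exposed 120 h with half-medium renewal at day 3; 7 concentrations plus solvent control, DMSO ≤0.1%. LDH release in supernatant read by resorufin fluorescence.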

[28] = IUF_NPC2-5_cell_number_120hr: Cell Number Assessment at 120 hours in the Leibniz Research Institute for Environmental Medicine (IUF) Neural Progenitor Cell Migration and Differentiation Assay (NPC2-5) (AID 2284308);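 further: count of Hoechst-stained nuclei in migration zone around plated human neural progenitor spheres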
Outline: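 Human fetal neural progenitor spheres (0.3 mm) plated on poly-D-lysine/laminin in N2 differentiation medium, exposed five days across 7 concentrations with half-medium refresh at day 3. Hoechst-positive nuclei counted in migration area at 120 h, relative to DMSO.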

[29] = IUF_NPC2-5_viability_120hr: Viability Assessment at 120 hours in the Leibniz Research Institute for Environmental Medicine (IUF) Neural Progenitor Cell Migration and Differentiation Assay (NPC2-5) (AID 2284312)
Outline: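 Human fetal (GW 16-19) neural progenitor spheres of 0.3 mm were plated on poly-D-lysine/laminin in N2 differentiation medium and exposed from day 0 for 120 h, with half-medium refresh at day 3. Viability was read as alamar blue resazurin-to-resorufin fluorescence against DMSO.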

[30] = IUF_NPC1_cytotoxicity_72hr: Cytotoxicity Assessment at 72 hours in the Leibniz Research Institute for Environmental Medicine (IUF) Neural Progenitor Cell Proliferation Assay (NPC1) (AID 2284332; active means hit-call score of the fitted dose curve at least 0.9, where 1 is the maximum;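 further: rising LDH signal means more cytotoxicity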)
Outline: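 Membrane-integrity loss is scored from LDH released into the medium, detected as resorufin fluorescence, with activity fitted upward relative to baseline. Test material stays on human fetal-derived progenitor spheres for 72 h.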

[31] = CCTE_Mundy_HCI_iCellGluta_NOG_NeuronCount: CCTE's Neurite Outgrowth Assay in iCellGluta cells for Neuron Count, Mundy Lab (AID 2284340; active means hit-call score of the fitted dose curve at least 0.9, where 1 is the maximum;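 further: cells fixed about 48 h after compound addition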)
Outline: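 Neuron count read by automated high-content imaging of Hoechst 33342 and betaIII-tubulin/Alexa Fluor-488 labelling in human iPSC glutamatergic neurons. Activity fitted relative to DMSO.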

[32] = CCTE_Mundy_HCI_iCellGluta_NOG_NeuriteCount: CCTE's Neurite Outgrowth Assay in iCellGluta cells for Neurite Count, Mundy Lab (AID 2284342; active means hit-call score of the fitted dose curve at least 0.9, where 1 is the maximum;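 further: chemical exposure about 48 hours starting 2 hours after plating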)

Q: What does the source list for `O=C1CC2(CCCC2)CC(=O)N1CCCCN1CCN(c2ncccn2)CC1`?
A: outcome [1]: inactive; AC50 [2]: 15 µM (active); outcome [3]: inactive; AC50 [4]: 15.3 µM (active); outcome [5]: inactive; outcome [6]: inactive; outcome [7]: inactive; outcome [8]: inactive; outcome [9]: inactive; AC50 [10]: 11.9 µM (active); outcome [11]: inactive; outcome [12]: inactive; outcome [13]: inactive; outcome [14]: inactive; outcome [15]: inactive; outcome [16]: inactive; AC50 [17]: 9.79 µM (active); outcome [18]: inactive; outcome [19]: inactive; outcome [20]: inactive; outcome [21]: inactive; outcome [22]: inactive; outcome [23]: inactive; outcome [24]: inactive; outcome [25]: inactive; outcome [26]: inactive; outcome [27]: inactive; outcome [28]: inactive; outcome [29]: inactive; outcome [30]: inactive; outcome [31]: inactive; outcome [32]: inactive
